Measured values from PubChem BioAssay AID1159580 (chemical genetic matrix, 2015).
Hit rate of the full screen: of about 5,500 compounds, about 2,000 (36%) were called active. About 18% were inconclusive and are not listed. Some of the results follow. Unmarked numbers belong to inactive results. Rule as the data show it: active = normalized growth mostly below about 0.91 (no sharp cut-off); inconclusive = no clear call, values can overlap the other calls; inactive = mostly above about 0.92.

Assay: chemical genetic growth profiling, strain panel (AID 1159580);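 also: tested at 20 µM; growth read once vehicle control cultures reached saturation at 30 °C; 1 = growth at the plate median or of vehicle wells; lower values mean less growth of the strain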
Details: S. cerevisiae deletion strains, growth OD
[1] = locus YAL040C, strain CLN3, active compounds read low
[2] = locus YCL061C, strain MRC1 (second series), active compounds read low
[3] = locus YDR150W, strain NUM1, active compounds read low
[4] = locus YDR363W, strain ESC2, active compounds read low
[5] = locus YER002W, strain NOP16, active compounds read low
[6] = locus YNL175C, strain NOP13, active compounds read low
[7] = locus YNL197C, strain WHI3, active compounds read low
[8] = locus YNL224C, strain SQS1, active compounds read low
[9] = locus YOR083W, strain WHI5 (second series), active compounds read low

S=c1[nH]nc(Nc2ccc(I)cc2)s1
normalized growth (locus YAR019C, strain CDC15, active compounds read low): 0.839 (active) | normalized growth (locus YBL105C, strain PKC1, active compounds read low): 0.874 (active) | normalized growth (locus YBR135W, strain CKS1, active compounds read low): 0.881 (active) | normalized growth (locus YBR136W, strain MEC1, active compounds read low): 0.871 (active) | normalized growth (locus YBR160W, strain CDC28, active compounds read low): 0.885 (active) | normalized growth (locus YDL017W, strain CDC7, active compounds read low): 0.873 (active) | normalized growth (locus YDL028C, strain MPS1, active compounds read low): 0.873 (active) | normalized growth (locus YDL101C, strain DUN1, active compounds read low): 0.917 | normalized growth (locus YDL108W, strain KIN28, active compounds read low): 0.868 (active) | normalized growth (locus YDL132W, strain cdc53, active compounds read low): 0.904 | normalized growth (locus YDL214C, strain PRR2, active compounds read low): 0.722 | normalized growth (locus YDR052C, strain DBF4, active compounds read low): 0.874 (active) | normalized growth (locus YDR054C, strain cdc34, active compounds read low): 0.912 | normalized growth (locus YDR226W, strain ADK1, active compounds read low): 0.878 (active) | normalized growth (locus YDR477W, strain SNF1, active compounds read low): 0.644 (active) | normalized growth (locus YER123W, strain YCK3, active compounds read low): 0.504 (active) | normalized growth (locus YER133W, strain GLC7, active compounds read low): 0.607 (active) | normalized growth (locus YFL009W, strain cdc4, active compounds read low): 0.845 (active) | normalized growth (locus YFL029C, strain CAK1, active compounds read low): 0.814 (active) | normalized growth (locus YFR003C, strain YPI1, active compounds read low): 0.869 (active) | normalized growth (locus YFR019W, strain FAB1, active compounds read low): 0.813 | normalized growth (locus YFR028C, strain CDC14, active compounds read low): 0.871 (active) | normalized growth (locus YGR040W, strain KSS1, active compounds read low): 0.658 (active) | normalized growth (locus YGR052W, strain FMP48, active compounds read low): 0.744 | normalized growth (locus YGR092W, strain DBF2, active compounds read low): 0.326 (active) | normalized growth (locus YHR030C, strain SLT2, active compounds read low): 0.279 (active) | normalized growth (locus YHR079C, strain IRE1, active compounds read low): 0.362 (active) | normalized growth (locus YHR082C, strain KSP1, active compounds read low): 0.653 | normalized growth (locus YHR205W, strain SCH9, active compounds read low): 0.821 | normalized growth (locus YIL147C, strain SLN1, active compounds read low): 0.866 (active) | normalized growth (locus YJL095W, strain BCK1, active compounds read low): 0.396 (active) | normalized growth (locus YJL128C, strain PBS2, active compounds read low): 0.882 | normalized growth (locus YJL157C, strain FAR1, active compounds read low): 0.699 (active) | normalized growth (locus YJR016C, strain ILV3, active compounds read low): 0.85 (active) | normalized growth (locus YJR066W, strain TOR1 (second series), active compounds read low): 0.14 (active) | normalized growth (locus YJR066W, strain TOR1, active compounds read low): 0.462 (active) | normalized growth (locus YKL048C, strain ELM1, active compounds read low): 0.857 | normalized growth (locus YKL067W, strain YNK1, active compounds read low): 0.746 | normalized growth (locus YKL101W, strain HSL1, active compounds read low): 0.77 | normalized growth (locus YKL193C, strain SDS22, active compounds read low): 0.849 (active) | normalized growth (locus YKL203C, strain TOR2, active compounds read low): 0.648 (active) | normalized growth (locus YLR113W, strain HOG1, active compounds read low): 0.51 (active) | normalized growth (locus YLR133W, strain CKI1, active compounds read low): 0.745 | normalized growth (locus YLR403W, strain SFP1, active compounds read low): 0.566 (active) | normalized growth (locus YML070W, strain DAK1, active compounds read low): 0.676 (active) | normalized growth (locus YMR001C, strain CDC5, active compounds read low): 0.85 (active) | normalized growth (locus YMR205C, strain PFK2 (second series), active compounds read low): 0.743 (active) | normalized growth (locus YMR277W, strain FCP1, active compounds read low): 0.863 (active) | normalized growth (locus YNL006W, strain LST8, active compounds read low): 0.87 (active) | normalized growth (locus YNL020C, strain ARK1, active compounds read low): 0.71 (active) | normalized growth (locus YNL161W, strain CBK1, active compounds read low): 0.87 (active) | normalized growth (locus YNL183C, strain NPR1, active compounds read low): 0.516 (active) | normalized growth (locus YNL207W, strain RIO2, active compounds read low): 0.818 (active) | normalized growth (locus YNL222W, strain SSU72, active compounds read low): 0.864 (active) | normalized growth (locus YNL307C, strain MCK1 (second series), active compounds read low): 0.701 | normalized growth (locus YOL078W, strain AVO1, active compounds read low): 0.847 (active) | normalized growth (locus YOL136C, strain PFK27, active compounds read low): 0.651 (active) | normalized growth (locus YOR061W, strain CKA2, active compounds read low): 0.755 | normalized growth (locus YOR119C, strain RIO1, active compounds read low): 0.61 (active) | normalized growth (locus YOR231W, strain MKK1, active compounds read low): 0.447 (active) | normalized growth (locus YOR329C, strain SCD5, active compounds read low): 0.847 (active) | normalized growth (locus YPL031C, strain PHO85, active compounds read low): 0.495 (active) | normalized growth (locus YPL153C, strain RAD53, active compounds read low): 0.512 (active) | normalized growth (locus YPL204W, strain HRR25, active compounds read low): 0.486 (active) | normalized growth (locus YPL209C, strain IPL1, active compounds read low): 0.85 (active) | normalized growth (locus YPL256C, strain CLN2, active compounds read low): 0.438 (active) | normalized growth (locus YPR025C, strain CCL1, active compounds read low): 0.863 (active) | normalized growth (locus YPR106W, strain ISR1, active compounds read low): 0.894 | normalized growth (locus YPR111W, strain DBF20, active compounds read low): 0.911 | normalized growth (strain NNK1, active compounds read low): 0.893 | normalized growth (strain TSCII, active compounds read low): 0.838 (active)

Oc1cc2c(cc1O)CN(C(=S)NCCc1ccc(Cl)cc1)CCC2
normalized growth (locus YAL013W, strain DEP1, active compounds read low): 0.609 (active) | normalized growth [1]: 1.09 | normalized growth [2]: 0.683 (active) | normalized growth [3]: 0.656 (active) | normalized growth [4]: 0.879 | normalized growth [5]: 1 | normalized growth (locus YGR078C, strain PAC10, active compounds read low): 0.995 | normalized growth (locus YGR229C, strain SMI1, active compounds read low): 0.128 (active) | normalized growth (locus YJR075W, strain HOC1, active compounds read low): 0.718 (active) | normalized growth (locus YMR263W, strain SAP30, active compounds read low): 0.994 | normalized growth (locus YNL128W, strain TEP1, active compounds read low): 0.975 | normalized growth [6]: 1 | normalized growth [7]: 0.98 | normalized growth [8]: 0.997 | normalized growth (locus YNL322C, strain KRE1, active compounds read low): 0.992 | normalized growth [9]: 0.897

O=C(O)C1CCNCC1
normalized growth [1]: 1 | normalized growth [2]: 0.998 | normalized growth [3]: 1 | normalized growth [4]: 0.964 | normalized growth [5]: 0.995 | normalized growth (locus YNL153C, strain GIM3, active compounds read low): 1.01 | normalized growth [6]: 0.992 | normalized growth [7]: 0.992 | normalized growth [8]: 0.997 | normalized growth [9]: 1.01 | normalized growth (locus YPL055C, strain LGE1, active compounds read low): 1.01
